# Experiments:
# Assay in all cases: yeast three-hybrid, YBZ-1, SC-Leu-His + 0.5 mM 3-AT, 4 days
# Conditions in all cases: tags: N-Gal4 AD-HA kept; label: inside an RPR1-promoter hybrid RNA with tandem MS2 sites; ssRNA
# PUM1 PUF domain R5-KRE = PUM1 PUF domain R5-KRE (Homo sapiens, UniProt Q14671 828-1176, C1007K;Q1011E)
# How it was run: (§1)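 The interaction score is the log change in how often each variant appears, from input to selection. Frequencies came from PCR-amplified, Illumina-sequenced repeat regions of Pumilio-1 PUF domain libraries grown in strain YBZ-1 (LexA–MS2 coat fusion, HIS3 reporter) alongside matching RNA elements. Input plates were SC-Leu and selection plates were SC-Leu-His + 0.5 mM 3-AT, each for four days, and the log2 calculation used a pseudocount of 1 where a variant was absent.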
# PUM1 PUF domain R5-KSW = PUM1 PUF domain R5-KSW (Homo sapiens, UniProt Q14671 828-1176, C1007K;R1008S;Q1011W)
# How it was run: as §1
# PUM1 PUF domain R3-GYF = PUM1 PUF domain R3-GYF (Homo sapiens, UniProt Q14671 828-1176, C935G;R936Y;Q939F)
# How it was run: as §1
# PUM1 PUF domain R3-YRF = PUM1 PUF domain R3-YRF (Homo sapiens, UniProt Q14671 828-1176, C935Y;Q939F)
# How it was run: as §1
# PUM1 PUF domain R4-DFV = PUM1 PUF domain R4-DFV (Homo sapiens, UniProt Q14671 828-1176, N971D;H972F;Q975V)
# How it was run: as §1
# PUM1 PUF domain R6-GFM = molecular target: T1, PUM1 PUF domain R6-GFM (Homo sapiens, UniProt Q14671 828-1176, N1043G;Y1044F;Q1047M)
# T1 sequence: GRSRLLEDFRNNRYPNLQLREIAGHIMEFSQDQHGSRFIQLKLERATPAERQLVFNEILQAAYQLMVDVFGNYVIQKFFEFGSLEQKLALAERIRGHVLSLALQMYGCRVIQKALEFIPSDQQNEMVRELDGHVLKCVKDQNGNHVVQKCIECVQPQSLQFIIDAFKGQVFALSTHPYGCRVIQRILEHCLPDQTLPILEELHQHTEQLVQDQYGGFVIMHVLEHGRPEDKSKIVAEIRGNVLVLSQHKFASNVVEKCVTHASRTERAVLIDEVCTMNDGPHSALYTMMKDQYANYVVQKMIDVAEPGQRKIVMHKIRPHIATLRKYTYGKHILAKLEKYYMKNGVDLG
# How it was run: as §1
# PUM1 PUF domain R3-RQE = PUM1 PUF domain R3-RQE (Homo sapiens, UniProt Q14671 828-1176, C935R;R936Q;Q939E)
# How it was run: as §1
# PUM1 PUF domain R3-RQP = PUM1 PUF domain R3-RQP (Homo sapiens, UniProt Q14671 828-1176, C935R;R936Q;Q939P)
# How it was run: as §1
# PUM1 PUF domain R3-LHY = PUM1 PUF domain R3-LHY (Homo sapiens, UniProt Q14671 828-1176, C935L;R936H;Q939Y)
# How it was run: as §1
# PUM1 PUF domain R3-RRE = PUM1 PUF domain R3-RRE (Homo sapiens, UniProt Q14671 828-1176, C935R;Q939E)
# How it was run: as §1
# PUM1 PUF domain R8-YYK = PUM1 PUF domain R8-YYK (Homo sapiens, UniProt Q14671 828-1176, N1122Y;Q1126K)
# How it was run: as §1
# PUM1 PUF domain R4-NRR = PUM1 PUF domain R4-NRR (Homo sapiens, UniProt Q14671 828-1176, H972R;Q975R)
# How it was run: as §1
# PUM1 PUF domain R4-KSQ = PUM1 PUF domain R4-KSQ (Homo sapiens, UniProt Q14671 828-1176, N971K;H972S)
# How it was run: as §1
# PUM1 PUF domain R7-ERQ = PUM1 PUF domain R7-ERQ (Homo sapiens, UniProt Q14671 828-1176, S1079E;N1080R;E1083Q)
# How it was run: as §1
# PUM1 PUF domain R7-RQR = PUM1 PUF domain R7-RQR (Homo sapiens, UniProt Q14671 828-1176, S1079R;N1080Q;E1083R)
# How it was run: as §1
# Chain of PUM1 PUF domain R5-KRE (Q14671 828-1176 C1007K/Q1011E): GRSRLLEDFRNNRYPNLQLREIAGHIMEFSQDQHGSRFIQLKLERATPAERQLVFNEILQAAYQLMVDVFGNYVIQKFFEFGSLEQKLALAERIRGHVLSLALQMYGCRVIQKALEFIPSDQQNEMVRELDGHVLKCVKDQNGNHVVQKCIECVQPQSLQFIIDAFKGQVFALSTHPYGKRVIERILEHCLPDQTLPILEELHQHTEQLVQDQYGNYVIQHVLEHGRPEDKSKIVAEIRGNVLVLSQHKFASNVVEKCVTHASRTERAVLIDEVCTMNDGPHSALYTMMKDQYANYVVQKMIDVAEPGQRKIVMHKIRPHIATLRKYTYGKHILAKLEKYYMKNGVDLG
# Chain of PUM1 PUF domain R7-ERQ (Q14671 828-1176 S1079E/N1080R/E1083Q): as the sequence (Q14671 828-1176 C1007K/Q1011E) above, with K180C, E184Q, S252E, N253R, E256Q counted along it
# Chain of PUM1 PUF domain R7-RQR (Q14671 828-1176 S1079R/N1080Q/E1083R): as the sequence (Q14671 828-1176 C1007K/Q1011E) above, with K180C, E184Q, S252R, N253Q, E256R counted along it
# Chain of PUM1 PUF domain R5-KSW (Q14671 828-1176 C1007K/R1008S/Q1011W): as the sequence (Q14671 828-1176 C1007K/Q1011E) above, with R181S, E184W counted along it
sequence,measurement,setting,value
GGCUAGAACUAGUGGAUCCCCCGGCGCCCGGCGGCUCGAGCCCGGGUAAGUGUCAAUAGUCUGCAUGCCGCCGGGCGCCAUGCCUGCAGGUCGACUCUAGAAAACAUG,binding signal,PUM1 PUF domain R5-KRE,2.98 log2 enrichment (interaction score)
same,binding signal,PUM1 PUF domain R5-KSW,2.82 log2 enrichment (interaction score)
GGCUAGAACUAGUGGAUCCCCCGGCGCCCGGCGGCUCGAGCCCGGGUAAGUGUAAAUAGUCUGCAUGCCGCCGGGCGCCAUGCCUGCAGGUCGACUCUAGAAAACAUG,binding signal,PUM1 PUF domain R3-GYF,5.74 log2 enrichment (interaction score)
same,binding signal,PUM1 PUF domain R3-YRF,1.16 log2 enrichment (interaction score)
same,binding signal,PUM1 PUF domain R4-DFV,6 log2 enrichment (interaction score)
same,binding signal,PUM1 PUF domain R6-GFM,3.52 log2 enrichment (interaction score)
GGCUAGAACUAGUGGAUCCCCCGGCGCCCGGCGGCUCGAGCCCGGGUAAGUGUAAUUAGUCUGCAUGCCGCCGGGCGCCAUGCCUGCAGGUCGACUCUAGAAAACAUG,binding signal,PUM1 PUF domain R3-RQE,2.81 log2 enrichment (interaction score)
same,binding signal,PUM1 PUF domain R3-RQP,3.85 log2 enrichment (interaction score)
same,binding signal,PUM1 PUF domain R3-LHY,4.13 log2 enrichment (interaction score)
same,binding signal,PUM1 PUF domain R3-RRE,3.8 log2 enrichment (interaction score)
GGCUAGAACUAGUGGAUCCCCCGGCGCCCGGCGGCUCGAGCCCGGGUAAGCGUAAAUAGUCUGCAUGCCGCCGGGCGCCAUGCCUGCAGGUCGACUCUAGAAAACAUG,binding signal,PUM1 PUF domain R8-YYK,4.78 log2 enrichment (interaction score)
GGCUAGAACUAGUGGAUCCCCCGGCGCCCGGCGGCUCGAGCCCGGGUAAGUGUACAUAGUCUGCAUGCCGCCGGGCGCCAUGCCUGCAGGUCGACUCUAGAAAACAUG,binding signal,PUM1 PUF domain R4-NRR,3.57 log2 enrichment (interaction score)
same,binding signal,PUM1 PUF domain R4-DFV,3.48 log2 enrichment (interaction score)
GGCUAGAACUAGUGGAUCCCCCGGCGCCCGGCGGCUCGAGCCCGGGUAAGUGUAUAUAGUCUGCAUGCCGCCGGGCGCCAUGCCUGCAGGUCGACUCUAGAAAACAUG,binding signal,PUM1 PUF domain R4-NRR,1.51 log2 enrichment (interaction score)
same,binding signal,PUM1 PUF domain R4-KSQ,3.81 log2 enrichment (interaction score)
GGCUAGAACUAGUGGAUCCCCCGGCGCCCGGCGGCUCGAGCCCGGGUAAGUCUAAAUAGUCUGCAUGCCGCCGGGCGCCAUGCCUGCAGGUCGACUCUAGAAAACAUG,binding signal,PUM1 PUF domain R7-ERQ,2.6 log2 enrichment (interaction score)
same,binding signal,PUM1 PUF domain R7-RQR,3.17 log2 enrichment (interaction score)
GGCUAGAACUAGUGGAUCCCCCGGCGCCCGGCGGCUCGAGCCCGGGUAAGUGUAAGUAGUCUGCAUGCCGCCGGGCGCCAUGCCUGCAGGUCGACUCUAGAAAACAUG,binding signal,PUM1 PUF domain R3-YRF,5.65 log2 enrichment (interaction score)

# Reference: publication PMC8384837, “Expanding the binding specificity for RNA recognition by a PUF domain”
